Experimental data reported in PubChem BioAssay AID602399 (Sanford-Burnham Center for Chemical Genomics, 2012).
Among all 360,000 compounds or so, about 2,800 (0.78%) were called active. The sample as a whole holds a higher share of actives than the screen did. A number with no mark means an inactive call. Rule as the data show it: active = inhibition above about 26%; inactive = the rest.

Test system: Nicotinate-nucleotide adenylyltransferase NadD (Staphylococcus aureus N315)
Assay: S. aureus NadD enzyme activity blockers – biochemical, colorimetric, uHTS, primary screen (AID 602399)
Conditions: purified NadD enzyme, colorimetric absorbance read-out; at 20 µM; active compounds read high

| Structure (SMILES) | inhibition |
| --- | --- |
| CN(C)C(=O)Cn1c(=O)n(S(=O)(=O)c2ccccc2)c2ccccc21 | -0.572% |
| O=C(COC(=O)c1cc(S(=O)(=O)N2CCOCC2)ccc1F)NC1CC1 | -7.35% |
| N#CC1=C(N)Oc2c(sc3ccccc23)C1c1ccco1 (stereo unspecified) | 33.4% (active) |
| CCOc1ccc(S(=O)(=O)N(CC(=O)NCC(F)(F)F)Cc2ccco2)cc1 | -2.92% |
| O=C(CCc1ccccc1)Nc1ccc(NC(=O)C2CCCCC2)nc1 | -0.446% |
| CCOc1ccc(CCN2C(=S)N([C@@H](CC(C)C)CN3CCC[C@@H]3CN3C(=S)NC[C@@H]3Cc3ccc(O)cc3)C[C@@H]2CC(C)C)cc1 | 26.6% |
| Nc1ccc(Cl)c(S(=O)(=O)Nc2ccccc2Cl)c1 | 6.19% |
| Cc1ccc(Cl)cc1N1CCN(C(=O)c2cccc3c(=O)c(C)c(-c4ccccc4)oc23)CC1 | 4.56% |
| CCCc1c(C(=O)Nc2ccc(F)cc2)cnn1-c1ccccc1 | -0.321% |
| Cc1cc(C)c(C2C3=C(Nc4c2c(C)nn4-c2ccccn2)c2ccccc2C3=O)c(C)c1 (stereo unspecified) | 33.2% (active) |
| NC(CSC1(c2ccccc2)c2ccccc2-c2ccccc21)C(=O)O (stereo unspecified) | 27.6% |
| CCOc1ccc(C(=O)NC2CCN(C(=O)Nc3ccccc3OC)CC2)cc1 | 2.23% |
| CCCCN(C(=O)c1ccc(S(=O)(=O)N2CCOCC2)cc1)C1CCS(=O)(=O)C1 (stereo unspecified) | -1.78% |
| O=C(N/N=C/c1cccc(OC(=O)c2ccc([N+](=O)[O-])cc2)c1)c1cccnc1 | -12.9% |
| O=C(N/N=C/c1ccc(Cl)cc1)c1nc2ccc([N+](=O)[O-])cc2c(=O)[nH]1 | 42.6% (active) |
| COC(=O)c1cccc(N(CC(=O)NCC2CCCO2)C(=O)CCC(=O)Nc2cc(C)on2)c1 (stereo unspecified) | -10.6% |
| COc1ccc2c3c1O[C@H]1C[C@@H](O)C=C[C@@]31CCN(C)C2 | -4.23% |
| Cc1ccc(C(=O)NNC(=O)c2cc3cc4ccccc4nc3s2)cc1 | 31.4% (active) |
| CC(=O)c1c(C)[nH]c(C(=O)OCC(=O)Nc2sc3c(c2C#N)CCCC3)c1C | 6.3% |
| CCOC(=O)N1CCC(Nc2c(NCCN3CCN(c4cccc(Cl)c4)CC3)c(=O)c2=O)CC1 | -3.05% |
| COc1ccc(N=Nc2ccc(O)c(P(=O)(c3ccccc3)c3ccccc3)c2)cc1 | 30.9% (active) |
| CC(C)(C)NC(=O)C(c1ccncc1)N(C(=O)CNC(=O)c1ccco1)c1ccc2c(c1)OCO2 (stereo unspecified) | -2.29% |

| Structure (SMILES) | inhibition |
| --- | --- |
| Cc1ccc(NC2CCCN(C(=O)CCC3(C)CC3)C2)cc1C (stereo unspecified) | -4.9% |
| CN(C)c1nc(N)nc(Cn2nnc(-c3ccc(C(F)(F)F)cc3)n2)n1 | -3.29% |
| CC1Cc2[nH][nH]c(=O)c2C(C2CC2)O1 (stereo unspecified) | -3.07% |
| COc1cc(OC)cc(C(=O)NNC(=O)Cc2cccs2)c1 | 10.7% |
| CCC(NC(=O)c1cc(COc2ccc(F)c(F)c2)on1)c1ccncc1 (stereo unspecified) | 48.1% (active) |
| Cc1ccnc2nc(C(=O)Nc3nnc(-c4ccccc4)o3)nn12 | -3.89% |
| O=C(NC(Nc1nc2ccc([N+](=O)[O-])cc2s1)(C(F)(F)F)C(F)(F)F)c1ccccc1 | -2.21% |
| CC(=O)Nc1ccc(C(=O)Nc2cccc(S(=O)(=O)NC3=NCCC3)c2)cc1 | 7.82% |
| C=CC(=O)Nc1ccc(Nc2ccnc(Nc3ccc(N4CCN(C)CC4)cc3)n2)cc1 | 42.6% (active) |
| CN(C)c1ccnc(Oc2ccc(F)cc2)c1C#N | 0.732% |
| NC(=O)c1ccc(NC(=O)COC(=O)c2c3c(nc4ccccc24)/C(=C\c2ccc4c(c2)OCO4)CCC3)cc1 | 55.2% (active) |
| C[C@H]1CN([C@@H](C)CO)C(=O)c2cc(-c3ccccc3F)cnc2O[C@H]1CN(C)C(=O)C1CCOCC1 | -1.92% |
| CC(=O)NC(Cc1c[nH]c2ccccc12)C(=O)NCCc1ccccc1 (stereo unspecified) | -5.17% |
| Cc1noc(C)c1S(=O)(=O)N(C)C[C@H]1Oc2ccc(NC(=O)C3CCCCC3)cc2C(=O)N([C@H](C)CO)C[C@@H]1C | -4.63% |
| COc1ccccc1-n1c(=S)[nH]c2c(sc(=S)n2-c2ccc(C)cc2C)c1=O | 26.4% (active) |
| COc1cc(-c2noc(C3CCCN(S(=O)(=O)c4cccc(Cl)c4)C3)n2)cc(OC)c1OC (stereo unspecified) | -12.5% |
| Cc1cccn2c(=O)c3cc(C#N)c(=NC(=O)c4cccnc4)n(CC4CCCO4)c3nc12 (stereo unspecified) | 0.191% |
| CCC/C=C(\CCC)C(NC(=O)Cc1ccccc1)c1ccc(C(=O)OC)cc1 (stereo unspecified) | 10.4% |
| CC(=O)C1=C(C)NC(C)=C(C(C)=O)C1c1cn(-c2ccccc2)nc1-c1cccs1 | 11.6% |
| CC1CCN(C(=S)NC2CC3CCC2C3)CC1 (stereo unspecified) | 1.51% |
| Cc1ccc(Cn2c(C)nc3c(c2=O)c2nc4ccccc4nc2n3Cc2ccco2)cc1 | 49% (active) |
| Cc1ccc(C(=O)N(CN2CCCC2=O)c2ccc(F)cc2)cc1 | -3.99% |

| Structure (SMILES) | inhibition |
| --- | --- |
| O=C(Nc1cccc(-c2nc3ccccc3[nH]2)c1)c1ccc(C(=O)Nc2cccc(-c3nc4ccccc4[nH]3)c2)cc1 | 33.1% (active) |
| Cc1cc(C)c(-c2csc(NC(=O)CCCc3nc4ccccc4c(=O)[nH]3)n2)c(C)c1 | 21.6% |
| COc1ccccc1OCCOc1ccc(/C=C2\C(=N)N3N=C(C)SC3=NC2=O)cc1 | 29% (active) |
| CC(C)(C)c1cc(P(=O)(c2ccccc2)c2ccccc2)ccc1O | -3.61% |
| Cc1noc(C)c1NC(=O)Nc1ccc2c(c1)C(=O)N([C@H](C)CO)C[C@H](C)[C@@H](CN(C)C(=O)Nc1ccc(C(F)(F)F)cc1)O2 | 3.74% |
| C/C(=N\NC(=O)OC(C)(C)C)c1ccc[nH]1 | -6.93% |
| COc1cc(C2c3cc4c(cc3C(O)C3COC(=O)C23)OCO4)cc(OC)c1OC (stereo unspecified) | 0.207% |
| Cc1ccc(-c2ccc(/C=C(\C#N)C(N)=S)o2)c([N+](=O)[O-])c1 | -3.57% |
| O=C(Nc1nnc(-c2ccccc2)o1)c1cc(-c2cccs2)nc2ccccc12 | 40.6% (active) |
| COc1ccc(-n2c(SCC(=O)Nc3sc4c(c3C#N)CCCC4)nnc2-c2ccc(O)cc2)cc1 | 33.1% (active) |
| O=C(CC(NS(=O)(=O)c1ccc(Cl)cc1)c1ccco1)NC1CCCC1 (stereo unspecified) | 1.19% |
| CC(=O)Nc1ccc(S(=O)(=O)NC2(C(F)(F)F)C(=O)NC(C)=C2C#N)cc1 (stereo unspecified) | -2.54% |
| Clc1cccc(N=C2NN=C(c3ccc4c(c3)OCCO4)CS2)c1 | 31% (active) |
| C/C=C/C=C/C(=O)O | 2.73% |
| Cc1ccc(Nc2nc(-c3sc(NC(=O)c4ccccc4)nc3C)cs2)cc1 | 36.9% (active) |
| c1ccc2c(c1)OCCOCCOCCO2 | 1.98% |
| CCCn1c(C2CCCN2c2nc(-c3ccc(C)cc3)cs2)nc2cc(Cl)c(N3CCCCC3)cc21 (stereo unspecified) | 7.02% |
| CCc1ccc(C(=O)OCC(=O)NCC(F)(F)F)cc1 | -0.578% |
| Cc1noc(/C=C/c2ccco2)c1S(=O)(=O)N1CCC(C(=O)Nc2ccc(Cl)cn2)CC1 | 16.8% |
| COc1ccccc1N(CC(=O)Nc1ccc(C)cc1Cl)S(=O)(=O)c1cccs1 | -10.3% |
| Cc1ccc(NC(=O)COc2ccc(-n3ccnc3)cc2)cc1Cl | -3.03% |
| COC(=O)c1ccc(/C=N/OCC(=O)Nc2cc(F)ccc2F)cc1 | -3.44% |

| Structure (SMILES) | inhibition |
| --- | --- |
| CNC(=O)c1ccc(CN(C)C(=O)c2cc(C3CC3)nc3c2cnn3C(C)C)cc1 | 2.58% |
| Cc1cc(N2C(=O)C(O)=C(C(=O)c3ccc(C)o3)C2c2ccc(OCc3ccccc3)cc2)no1 (stereo unspecified) | 58.6% (active) |
| CN(C)c1ccc(-n2cccc2/C=N/n2cnnc2)cc1 | -0.713% |
| CC(C)NC(=O)NC(=O)COC(=O)c1ccc(NC(=O)CC#N)cc1 | 0.78% |
| COC(=O)/C=C\C(=O)Nc1cccc([N+](=O)[O-])c1 | 7.18% |
| COc1ccc(CN2CCn3ncc(C(=O)Nc4ccc(Cl)cc4Cl)c3C2=O)cc1 | -3.68% |
| CC(C)COC(=O)c1ccc(NC(=O)C2C3C=CC(C3)C2C(=O)O)cc1 (stereo unspecified) | 3.38% |
| CCCCCCC(=O)Nc1nc(C)c(-c2csc(Nc3cccc(OC)c3)n2)s1 | 17.7% |
| Cc1ccc(Cc2nnc(SCC(=O)Nc3ccccc3C)[nH]c2=O)cc1 | 2.18% |
| O=C1CCCN2N=C(SCC(=O)Nc3ccc(Br)cc3)SC2=N1 | 0% |
| CCOC(=O)C1Sc2[nH]c(=O)sc2C(c2ccc(Cl)cc2)C1C(=O)OCC (stereo unspecified) | 13.4% |
| C=CCn1c(SCc2cccc(F)c2)nc2cc(C(=O)N3CCC(C(N)=O)CC3)ccc2c1=O | -4.38% |
| COc1ccccc1C(=O)N/C(=C/c1ccco1)C(=O)Nc1ccc(C(=O)O)cc1 | 1.58% |
| COc1ccc(C2=NN(C(=O)CSc3nc(=O)n4ccc(C)cc4n3)C(c3ccc(C)cc3)C2)cc1 (stereo unspecified) | 36.1% (active) |
| Cc1nc(N2CCN(c3ccccn3)CC2)c2c(C)c(C(=O)Nc3ccc(F)c(Cl)c3)sc2n1 | 29.5% (active) |
| CCOC(=O)C1=C(C)c2ccccc2OC1C(=O)OCC (stereo unspecified) | -1.62% |
| Clc1ccc(C2=CSC3=Nc4cccc5cccc(c45)N23)cc1 | 46.9% (active) |
| CN(C)CCN1CCN(c2cc(-c3cccc(Cl)c3)nc3ccnn23)CC1 | -0.61% |
| O=C(O)CCC(=O)NCc1ccc(C(=O)O)cc1 | -1.86% |
| CC(=O)NS(=O)(=O)c1ccc(N/C(N)=N/c2nc(C)cc(C)n2)cc1 | 4.03% |
